The source made the active and inactive calls.
Tests used:
Albumin (Bos taurus) = Albumin (Bos taurus) (UniProt P02769); assay: bovine serum albumin binders on microarray, profiling panel, artefact control for SMM control protein annotation, biochemical, small-molecule microarray, Alexa647 label, 635/667 nm fluorescence (AID 1118); settings: BSA-A647 binding, fluorescence 635 nm, higher = more signal;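 also: score merges 667 nm emission intensity and signal-to-noise per printed compound spot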
[1] = small-molecule microarray binders of probe aXIP, primary screen, biochemical, NeuroSMM set, 635/667 nm fluorescence (AID 1119); settings: higher = more signal, called active from +8 up or from −8 down;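 also: probe is the protein aXip251-270 applied at 1 µg/mL to compound-printed slides; binding of probe to printed compounds measured as 667 nm fluorescence plus signal to noise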
[2] = small-molecule binders of probe aNOTCH3, primary screen, biochemical, small-molecule microarray, 635/667 nm fluorescence (AID 1120); settings: higher = more signal;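 also: probe is a biotin-tagged antibody raised against NOTCH3 rather than NOTCH3 protein; score merges spot fluorescence near 667 nm with spot signal to noise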
[3] = small-molecule binders of probe aNOTCH2, primary screen, biochemical, small-molecule microarray, 635/667 nm fluorescence (AID 1121); settings: higher = more signal;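 also: score merges feature fluorescence read at 667 nm with its signal to noise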
[4] = target: Carbonic anhydrase 2 (Homo sapiens) (UniProt P00918); assay: CAII small-molecule binders, profiling panel, biochemical, small-molecule microarray, Alexa647-labelled CAII (AID 1122); settings: CAII-A647 binding fluorescence, higher = more signal
[5] = COS7 lysate on small-molecule microarray, probe aHis, 635 nm (AID 1123); settings: COS7 cell lysate, fluorescence, higher = more signal;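 also: z-score combines 667nm fluorescence intensity with signal-to-noise per printed compound spot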
[6] = compound binding in COS7 lysate, probe aLAP1, primary screen, cell lysate, small-molecule microarray (AID 1124); settings: probe aLAP1, fluorescence, higher = more signal;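 also: lysate comes from COS7 cells expressing LAP1 and is applied at 0.3 µg/mL; score merges spot fluorescence near 667 nm with signal-to-noise over triplicate slides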
Sam68 (KHDRBS1) = assay: Sam68 small-molecule binders, primary screen, biochemical, small-molecule microarray, 635 nm fluorescence (AID 1125); settings: small-molecule microarray binding, higher = more signal;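 also: score merges 667 nm channel intensity with signal to noise over triplicate slides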
[7] = tested on: Chordin-like protein 2 (CHRDL2); assay: CHRDL2 small-molecule binders, primary screen, biochemical, small-molecule microarray, 635 nm fluorescence (AID 1126); settings: small-molecule microarray binding, fluorescence 635 nm; higher = more signal;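 also: printed compound slides probed with Chrdl2 protein at 4 µg/mL for 1 h at 4 C; score merges 667 nm emission intensity with signal to noise over three replicate slides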
[8] = target: Concanavalin-A (Canavalia ensiformis) (UniProt P02866); assay: ConA small-molecule binders, primary screen, artefact control for SMM control protein annotation, biochemical, small-molecule microarray, Alexa647 label, 635 nm (AID 1127); settings: ConA-A647 binding fluorescence, higher = more signal;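 also: z combines 667 nm emission intensity with signal-to-noise across three replicate slides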
Chain of Concanavalin-A (Canavalia ensiformis) (P02866 whole entry, looked up): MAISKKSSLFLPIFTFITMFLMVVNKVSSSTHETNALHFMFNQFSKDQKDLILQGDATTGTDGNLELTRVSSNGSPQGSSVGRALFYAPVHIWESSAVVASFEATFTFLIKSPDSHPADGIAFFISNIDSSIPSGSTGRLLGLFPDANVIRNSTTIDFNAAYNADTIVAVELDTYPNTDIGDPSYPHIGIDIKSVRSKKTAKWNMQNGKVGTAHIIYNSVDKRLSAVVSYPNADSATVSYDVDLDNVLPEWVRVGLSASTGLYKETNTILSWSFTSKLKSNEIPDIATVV

Chain of Albumin (Bos taurus) (P02769 whole entry, looked up): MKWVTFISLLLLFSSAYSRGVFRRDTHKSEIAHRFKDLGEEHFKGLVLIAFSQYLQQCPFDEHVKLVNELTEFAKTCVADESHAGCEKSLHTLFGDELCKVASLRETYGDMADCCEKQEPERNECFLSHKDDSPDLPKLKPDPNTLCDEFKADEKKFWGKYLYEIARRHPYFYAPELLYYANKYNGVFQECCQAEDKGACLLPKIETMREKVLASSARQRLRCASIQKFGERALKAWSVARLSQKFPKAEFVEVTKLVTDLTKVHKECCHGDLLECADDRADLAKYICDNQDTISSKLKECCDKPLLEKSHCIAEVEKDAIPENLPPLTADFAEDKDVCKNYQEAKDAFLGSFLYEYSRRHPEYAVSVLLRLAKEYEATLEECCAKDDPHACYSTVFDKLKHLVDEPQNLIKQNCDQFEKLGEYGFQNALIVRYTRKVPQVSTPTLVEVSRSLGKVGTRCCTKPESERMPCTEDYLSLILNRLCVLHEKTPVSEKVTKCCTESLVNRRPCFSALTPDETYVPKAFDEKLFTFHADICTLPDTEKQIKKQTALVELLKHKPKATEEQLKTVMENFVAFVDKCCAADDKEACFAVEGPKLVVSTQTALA

Compound | composite z-score (Albumin (Bos taurus)) | composite Z-score [1] | composite z-score [2] | composite z-score [3] | composite z-score [4] | composite z-score [5] | composite z-score [6] | composite z-score (Sam68 (KHDRBS1)) | composite z-score [7] | composite z-score [8]
C=CCC(OC(C)=O)[C@@H]1[C@@H](N(Cc2ccc(-c3ccccc3)cc2)C(=O)c2cccc3ccccc23)c2cc(OCCCO)ccc2N1C(=O)c1ccc2ccccc2c1 (stereo not given in full) | 0.002 | -0.124 (inactive) | -0.0377 | -0.0368 | 0.0991 | 0.116 | 0.0105 | 0.263 | -0.52 | -0.31
CC(c1ccccc1)C(O)C1C=CC2C(=O)N(c3ccccc3)C(=O)C2N1Nc1ccc(C#N)cc1 (stereo not given) | 0.976 | -0.105 (inactive) | 0.609 | -0.0062 | 0.6 | 3.28 | 0.359 | 1.34 | -0.34 | 1.15
C=C(C(=O)CC[C@@H](OC(C)=O)c1cccc(OCCO)c1)C(C)C | 0.371 | 0.566 (inactive) | -0.0311 | -0.148 | 0.862 | 1.82 | 0.0326 | 0.813 | -0.298 | 0.691
COCCOC(=O)N1C(=O)[C@@]2(c3ccccc31)[C@H](C(N)=O)[C@H]1C(=O)O[C@H](c3ccccc3)[C@H](c3ccccc3)N1[C@@H]2c1ccc(OCCO)cc1 | 0.787 | 1.32 (inactive) | -0.0055 | -0.123 | 0.508 | 1.74 | 0.103 | 1.31 | 0.33 | 1.15
CC(C)C[C@H]1NC(=O)[C@@H](C)NC(=O)[C@@]23C(=O)N[C@@H](Cc4ccccc4)C2[C@H](C)[C@@]2(C)O[C@H]2C3/C=C/C/C=C\CNC1=O (stereo not given in full) | 0.239 | -0.162 (inactive) | -0.189 | -0.202 | 0.686 | 0.394 | -0.0995 | 0.997 | 0.831 | 0.124
CN1C(=O)[C@]2(CCS(=O)(=O)c3ccccc3)N=C(c3ccc(OCCCO)cc3)O[C@@H]2c2ccccc21 | 0.568 | 0.222 (inactive) | 0.0026 | -0.121 | 0.531 | 2.81 | 0.354 | 1.2 | 0.502 | 0.838
CN(C)CCCC[C@@H]1NC(=O)[C@@H]2C[C@H](C(=O)NCc3ccc(F)cc3)[C@H](c3ccc(O)cc3)N2C1=O | -0.16 | 0.0275 (inactive) | 0.0562 | -0.0974 | 0.609 | 0.901 | 0.339 | 0.17 | 0.0978 | 0.911
CC(C)CNC(=O)[C@@H]1c2ccccc2C(=O)N(C(C)C)[C@H]1c1ccc(CO)cc1 | 0.121 | 0.337 (inactive) | -0.153 | -0.0454 | 0.757 | 0.435 | 1.25 | -0.463 | 0.0021 | -1.56
COC(=O)[C@@]1(Cc2ccc(F)cc2)[C@H]2c3cc(C(=O)N(C)C)n(CCN4CCOCC4)c3C[C@H]2CN1C(=O)c1ccccc1 | 0.851 | -0.34 (inactive) | 0.296 | 0.739 | 0.39 | 2.08 | 0.0192 | -0.0247 | -0.361 | 0.618
C=C(COC)/C(=C/C[C@@H](OC(C)=O)c1ccccc1OCCO)c1cc(C(=O)OC)ccc1OC | 0.27 | 1.02 (inactive) | 0.213 | -0.122 | 0.388 | 0.283 | 0.0845 | 0.844 | -0.183 | 0.369
COC(=O)[C@@]1(Cc2ccc(OC)cc2)[C@H]2c3cc(C(=O)N(C)C)n(Cc4ccsc4Br)c3C[C@H]2CN1C(=O)c1ccccc1 | 0.968 | -0.362 (inactive) | 0.69 | 0.371 | 0.898 | 1.65 | 0.107 | 0.399 | -0.0018 | 0.852
COCCOC(=O)N1C(=O)[C@@]2(c3ccccc31)[C@H](c1ccc(OCCO)cc1)N1[C@H](c3ccccc3)[C@H](c3ccccc3)OC(=O)[C@H]1[C@@H]2C(=O)N1CCN(c2ncccn2)CC1 | 0.0718 | -0.216 (inactive) | 0.146 | 0.0248 | 0.351 | 1.78 | 0.282 | 1.3 | 0.756 | 1.1
COCCCNC(=O)[C@@H]1c2ccccc2C(=O)N(Cc2cc(C(F)(F)F)cc(C(F)(F)F)c2)[C@H]1c1ccc(CO)cc1 | -0.873 | -0.0722 (inactive) | 0.531 | 0.0282 | 0.685 | 1.68 | -0.182 | 0.299 | -0.716 | -1.06
C=C(COC)C(=O)CC[C@@H](OC(C)=O)c1ccc(OCCO)cc1 | -0.561 | 0.392 (inactive) | 0.0426 | -0.125 | 0.648 | 0.206 | -0.217 | 0.744 | -0.127 | 0.891
C=CC[C@]1(C(=O)NCc2ccccc2)COC(c2ccc(OCCCO)cc2)=N1 | 0.981 | 3.11 (inactive) | 0.0789 | 0.114 | 0.84 | 2.75 | 1.46 | -0.297 | -0.623 | -0.507
CCc1cccc(NC(=O)O[C@H]2[C@H](OC(=O)Nc3ccc4c(c3)OCO4)[C@H](OC(=O)Nc3ccc4c(c3)OCO4)[C@@H](OC)O[C@@H]2CO)c1 | 0.208 | 1.31 (inactive) | 0.337 | 0.817 | 0.486 | 2.46 | -0.0378 | 1.29 | -0.0095 | 1.14

Compound | composite z-score (Albumin (Bos taurus)) | composite Z-score [1] | composite z-score [2] | composite z-score [3] | composite z-score [4] | composite z-score [5] | composite z-score [6] | composite z-score (Sam68 (KHDRBS1)) | composite z-score [7] | composite z-score [8]
COc1ccc(C(O)C2C=CC3C(=O)N(C)C(=O)C3N2Nc2ccc([N+](=O)[O-])cc2[N+](=O)[O-])cc1OCc1ccccc1 (stereo not given) | 0.747 | -0.213 (inactive) | 0.583 | 0.29 | 0.633 | 2.36 | 0.53 | 1.32 | -0.599 | 0.892
COCCOC(=O)N1C(=O)[C@@]2(c3cc(C#CC4(O)CCCCCC4)ccc31)[C@H](C(=O)N1CCc3cc(OC)c(OC)cc3C1)[C@H]1C(=O)O[C@H](c3ccccc3)[C@H](c3ccccc3)N1[C@@H]2c1ccc(O)cc1 | 0.609 | 0.413 (inactive) | 0.163 | 0.0012 | 0.638 | 1.58 | 0.773 | 1.29 | 0.34 | 1.16
CC(C)C[C@@H]1NC(=O)[C@@]23C(=O)N[C@@H](Cc4ccccc4)C2[C@H](C)[C@@]2(C)O[C@H]2C3/C=C/C/C=C\CNC(=O)[C@@H](CC(C)C)NC1=O (stereo not given in full) | 0.757 | 0.183 (inactive) | -0.0311 | -0.167 | 0.599 | 0.925 | 0.285 | 1.3 | 0.732 | -1.14
CN(C)CCCCNC(=O)[C@H]1C[C@H]2C(=O)NCC(=O)N2[C@H]1c1cccc(OCCO)c1 | -0.539 | 0.0388 (inactive) | -0.179 | -0.146 | 0.655 | 0.0949 | -0.235 | -0.705 | 0.281 | -0.408
NCCCC[C@@H]1NC(=O)[C@H]2C[C@@H](C(=O)O)[C@@H](c3cccc(OCCO)c3)N2C1=O | 0.294 | 1.71 (inactive) | 0.526 | -0.0106 | 0.396 | 2.88 | 0.521 | 1.29 | 1.39 | 1.1
COCCOC(=O)N1C(=O)[C@@]2(c3cc(C#CC4=CCCCC4)ccc31)[C@H](C(=O)N1CCN(c3ncccn3)CC1)[C@H]1C(=O)O[C@H](c3ccccc3)[C@H](c3ccccc3)N1[C@@H]2c1ccccc1OCCO | 0.768 | 0.0421 (inactive) | 0.0433 | -0.0928 | 0.169 | 1.8 | 0.35 | 1.31 | 0.277 | 1.11
[N-]=[N+]=NCc1ccccc1C[C@]1(C(=O)N2CCCCC2)N=C(c2ccc(OCCCO)cc2)O[C@H]1c1ccccc1 | -0.0604 | 0.397 (inactive) | 0.23 | -0.0323 | 0.564 | 1.22 | -0.0174 | 0.979 | -1.02 | 0.717
CC1(C)OC[C@@]23C=C(Br)[C@@H](C[C@H]12)[C@@]1(CO1)C3=O | -0.172 | 0.0315 (inactive) | 0.0824 | -0.189 | -0.0169 | -0.0842 | -0.0515 | 0.107 | 0.467 | 0.262
C/C=C/CN(C(=O)C#Cc1ccccc1)[C@H](CO[Si](C)(C)C(C)(C)C)c1ccccc1 | -0.907 | -0.357 (inactive) | -0.384 | -0.22 | 0.599 | 0.043 | -0.155 | 0.248 | -0.553 | -1.17
C=CC[C@]1(C(=O)N(C)C)COC(c2ccc(OCCCO)cc2)=N1 | 0.795 | -0.0102 (inactive) | 0.298 | 0.107 | 0.914 | 3.5 | 1.41 | 1.25 | -0.492 | 0.673
CC#CCO[Si](C#CCCCCCC)(C(C)C)C(C)C | -0.611 | -0.244 (inactive) | -0.597 | -0.192 | -0.553 | -0.0607 | -0.529 | 0.204 | -2.33 | -2.41
CCCC=C(CCC)[C@@H](NC(=O)c1ccccc1)c1ccc(C(=O)OC)cc1 | -0.122 | -0.222 (inactive) | 1.21 | -0.166 | 0.526 | 1.77 | 0.0914 | 0.823 | 0.308 | 0.711
NC(=O)[C@@]1(CCS(=O)(=O)c2ccccc2)COC(c2ccc(OCCCO)cc2)=N1 | 0.336 | -0.823 (inactive) | 0.119 | 0.327 | 0.445 | 0.043 | -0.84 | -0.0922 | -0.536 | 0.411
O=C1NC(=O)C2C1C=CC(C(O)c1ccc(F)cc1)N2Nc1ccccn1 (stereo not given) | 0.691 | -0.531 (inactive) | -0.004 | -0.0771 | 0.831 | 2.77 | -0.393 | -0.288 | 0.317 | 0.356
CC(C)=CCN(C(=O)C#Cc1ccccc1)[C@H](CO)c1ccccc1 | -0.105 | -0.0102 (inactive) | 0.0259 | -0.0883 | -0.0216 | 0.506 | 0.0602 | 0.798 | 0.902 | 0.101

Source: PubChem BioAssay
